NLRP3 yeast inh: NALP3 inflammasome inhibitors in reconstituted yeast, primary screen, luminescence, uHTS; AID 2825, 2010; Yeast reconstituted NLRP3/ASC/caspase-1, beta-gal luminescence, 24 h; actives 0.39% (n = 330,000); inhibition, % at 10 µM;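 active = inhibition of 50% or more; inactive = inhibition below 50%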;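 also: plate controls were induced DMSO wells for no effect and uninduced yeast grown without galactose for full effect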
NALP1 yeast inh: NALP1 inflammasome inhibitors in reconstituted yeast, colorimetric, S. cerevisiae, triplicate retest; inhibition, % at 10 µM; actives 0.61% (n = 280,000); S. cerevisiae NALP1/ASC/caspase-1 growth, X-gal OD620, 72 h; AID 2071, 2009; in the data active = inhibition mostly above about 24%, no sharp cut-off; inactive = mostly below about 32%
TIM10 inh: growth inhibitors of isogenic TIM10 control yeast, primary screen, counter-screen for tim10-1 yeast inhibitor project, luminescence, uHTS | actives 1.4% (n = 330,000) | inhibition, % at 10 µM | S. cerevisiae TIM10 strain growth, BacTiter-Glo luminescence, 24 h | AID 463195, 2010;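 active = inhibition of 40% or more at the single tested concentration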;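 also: wild-type TIM10 isogenic control strain grown at permissive 25 °C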
tim23-1 inh: growth inhibitors of tim23-1 mutant yeast, primary screen, luminescence, uHTS. S. cerevisiae tim23-1 growth, BacTiter-Glo luminescence, 24 h. inhibition, % at 20 µM. actives 1.3% (n = 330,000). AID 463212, 2010;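 active = growth inhibition of the mutant yeast at or above 50%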;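 also: temperature-sensitive mutant grown at 25 °C; plate controls were DMSO-treated mutant yeast for no effect and medium wells lacking yeast for full effect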
tim10-1 inh: growth inhibitors of tim10-1 mutant yeast, primary screen, luminescence, uHTS | S. cerevisiae tim10-1 ts strain growth, BacTiter-Glo, 24 h | inhibition, % at 20 µM | actives 2.2% (n = 330,000);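 active = inhibition of at least 40%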;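 also: mutant grown at 25 °C; 0% = DMSO wells with yeast and 100% = wells holding no yeast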
SKKanGAS inh: S. pyogenes SKKanGAS growth inhibitors in kanamycin, primary screen, streptokinase expression inhibitor project, SKKanGAS strain, BacTiter-Glo luminescence; 6 h; inhibition, % at 7.5 µM; actives 1.3% (n = 300,000); AID 1662, 2009;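 active = mean replicate score, as percent of positive control median, at least 50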;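 also: strain carries kanamycin resistance gene driven by streptokinase promoter and grows in 40 µg/ml kanamycin; loss of luminescence reflects streptokinase promoter inhibition or plain growth inhibition; 0% = median of DMSO wells and 100% = positive control at its reference dose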
Numbers without * were called inactive; . = no result given. Only some compounds are listed: those with a hit (about 4.9% of all), similar ones and a draw of the others.

SMILES	NLRP3 yeast inh	NALP1 yeast inh	TIM10 inh	tim23-1 inh	tim10-1 inh	SKKanGAS inh
CCOC(=O)c1ccc(N2Cc3ccccc3C2=N)cc1	3.5	39.5*	-102.6	-221.2	-30.1	-2.3
CC1CCCC(C)N1C(=O)COC(=O)c1c[nH]c2ccccc12 (stereo unspecified)	6.5	.	15.9	39.1	13.7	.
Cc1sc2ncnc(SCc3ccc(C(=O)O)cc3)c2c1C	24.1	-23.8	-11.1	30.7	-6.0	-7.2
Cc1c(-c2cccc(Cl)c2)nc2ccccc2c1C(=O)OC/C(O)=C(\C#N)c1nc2ccccc2[nH]1	-1.9	-2.7	-4.7	6.8	14.1	57.6*
Cc1ccc(/C=C/c2ccc3cccc(O)c3n2)s1	17.3	-1.6	-10.1	6.2	14.7	76.0*
COc1cc(C2SCC(=O)N2c2c(C)n(C)n(-c3ccccc3)c2=O)ccc1O (stereo unspecified)	4.0	38.4*	-5.2	-5.1	-9.6	6.8
N/C(=N\OC(=O)c1ccc2c(c1)OCO2)c1ccncc1	-6.9	.	-4.9	-1.0	12.8	-3.4
CCS(=O)c1ccccc1C(=O)OCC(=O)N1CCC(c2ccccc2)=N1 (stereo unspecified)	13.9	.	14.6	17.4	5.6	.
O=C(Cc1ccc(Cl)cc1)Nc1ccccn1	-12.8	17.1	-3.4	17.4	21.5	0.8
CCCC[n+]1ccn(C2=C([O-])c3ccccc3C(=O)/C2=N\S(=O)(=O)c2ccc(Cl)cc2)c1	25.9	11.4	13.7	8.2	20.0	61.0*
Cc1ccc(C)c(SCC(=O)Nc2ccc(C)c(S(=O)(=O)N3CCOCC3)c2)c1	0.0	.	-5.8	27.9	7.6	.
O=c1cc(-c2ccc([N+](=O)[O-])cc2)nc2cc(-c3ccc(F)cc3)[nH]n12	7.3	13.5	-1.8	2.5	6.4	67.5*
CCNc1ccc(Br)cc(C(=O)/C=C/c2ccc(Cl)cc2)c1=O	19.6	28.7	24.2	24.8	12.9	2.6
CC(=O)c1c(C(C)=O)c(C)n(NC(=O)c2ccccc2O)c1C	-5.0	5.4	-7.8	5.8	4.4	-3.2
COc1cc(CN2CCN(C(O)(c3ccccc3)c3ccccc3)CC2)cc(OC)c1OC	15.0	18.2	6.0	9.7	-12.7	14.3
O=[N+]([O-])c1cc(Br)cc(C=Nc2ccc3c(c2)OCO3)c1O	36.2	12.9	4.3	31.7	19.3	54.3*
Cc1nn(-c2nc3ccccc3[nH]2)c(N)c1-c1ccccc1	46.0	14.1	26.1	21.6	6.2	86.5*
CC(O)(CC(=O)O)CC(=O)O	-6.3	.	-9.1	-3.1	-8.2	2.2
COc1cccc(-c2cc(C(F)(F)F)nc(N3CCOCC3)n2)c1	0.9	11.9	5.3	17.0	11.3	4.1
O=C(NCc1ccncc1)C(=O)NCC1OCCN1S(=O)(=O)c1ccc(F)cc1 (stereo unspecified)	-4.2	3.0	6.8	-0.1	3.0	6.8
COc1ccc(CCNC(=O)C(=O)NCC2OCCN2S(=O)(=O)c2ccc3c(c2)OCCO3)cc1 (stereo unspecified)	6.1	19.4	-1.2	-5.7	-1.2	-3.6
c1ccc(N2N=C(c3cccs3)CC2c2ccco2)cc1 (stereo unspecified)	5.2	0.4	4.2	8.3	19.2	64.7*
CCC(=O)n1nc(-c2ccc(OC)cc2)nc1N	5.7	24.2*	-10.8	14.7	11.9	2.7
CCOc1ccc(C(=O)NC(=S)Nc2ccc(NC(=O)CC)cc2)cc1[N+](=O)[O-]	12.5	0.3	-12.0	17.3	21.2	52.7*
C/C(N)=C(/C#N)C(=O)CSc1nc2scc(-c3ccc(F)cc3)c2c(=O)n1C	16.5	22.4	17.2	2.2	11.5	70.4*
SMILES	NLRP3 yeast inh	NALP1 yeast inh	TIM10 inh	tim23-1 inh	tim10-1 inh	SKKanGAS inh
COc1ccc(NC(=O)c2cc(C)nn2-c2ccccc2)cc1	8.3	17.2	11.6	25.5	23.9	-0.8
COc1ccc(CCNC(=O)c2cccs2)cc1	21.2	16.1	5.9	18.7	-16.2	0.0
Cn1c(=O)c(C(=O)NNC(=O)c2cccc(Cl)c2)c(O)c2ccccc21	27.3	-13.0	24.8	40.9	-37.1	61.7*
COCc1c(C(=O)N(C)Cc2ccccc2N2CCCC2)oc2ccccc12	13.9	.	5.3	24.8	22.5	.
Cc1ccc(NC(=O)c2ccc(-n3cccn3)c([N+](=O)[O-])c2)cc1	20.0	6.0	1.8	11.7	-5.2	8.3
NC(=O)C1CC(=O)N(c2ccc(OCc3ccc(Cl)cc3)cc2)C1 (stereo unspecified)	10.1	4.1	9.6	26.5	34.8	-3.0
CC(=O)c1c(O)cc(C)n(-c2ccc(F)cc2)c1=O	9.9	28.7*	-14.1	1.4	6.1	1.7
COc1cc(C(=O)NNC(=S)NC(=O)c2ccc(Cl)cc2)cc(OC)c1OC	25.2	-1.1	5.5	15.7	21.2	92.6*
COc1ccc(C2=NOC(C(=O)Nc3ccc4c(c3)OCO4)C2)cc1OC (stereo unspecified)	12.9	-7.9	7.0	-5.7	8.9	-9.1
O=C(c1cnc(-c2ccccc2)s1)c1ccc(Cl)cc1Cl	3.3	3.9	28.3	27.7	11.5	57.2*
CC(C)c1ccc2[nH]c(O)c(N=NC(=O)c3cccc(S(=O)(=O)N4CCCCC4)c3)c2c1	14.8	38.7	23.3	34.7	17.3	106.7*
O=C1Cc2ccccc2N1c1ccccc1	4.2	10.1	6.1	-28.6	11.2	3.4
O=C1C(=O)N(CCCN2CCOCC2)C(c2ccc(F)cc2)/C1=C(\O)c1ccc2c(c1)OCCO2 (stereo unspecified)	-5.2	-7.0	-5.5	7.2	19.6	7.4
C/C(=N\NC(=O)c1cc2ccccc2cc1O)c1cccs1	34.8	-6.6	8.4	20.9	5.5	71.1*
O=C(Nc1ccc(Cl)cc1)Nc1nc(-c2ccccc2O)cs1	10.5	.	2.3	-18.2	-10.3	61.5*
Cc1ccc(-c2c(C#N)c(N)n3c(nc4ccccc43)c2C#N)cc1	-8.7	33.7	3.9	18.7	5.5	52.2*
O=C(NC1CCCCC1)c1cc2ccccc2cc1O	8.1	0.7	-14.3	23.4	13.5	14.2
O=C(NS(=O)(=O)NC1CCCCC1)C1=C(N2CCCC2)COC1=O	11.2	.	-1.6	16.6	7.3	.
O=C(Nc1cccc([N+](=O)[O-])c1)c1ccccc1	26.3	30.9	12.0	24.7	-33.1	4.9
C[C@]12CC[C@@H]3c4ccc(O)cc4CC[C@H]3[C@@H]1CC[C@@H]2OC(=O)CCC1CCCC1	6.9	.	12.2	13.4	18.9	111.4*
CCCn1c(=O)c(C(=O)NNC(=O)c2ccc(Cl)cc2Cl)c(O)c2ccccc21	44.2	7.6	-19.2	15.4	30.1	69.6*
Cc1cc(NC(c2ccc(Cl)cc2)c2ccc3cccnc3c2O)no1 (stereo unspecified)	10.2	-3.6	17.0	43.7	17.5	100.8*

Compound activity (PubChem BioAssay)
